In PubChem BioAssay (NCATS):
“And” between values parts separate entries of the source, which are not always exact repeats. Identical values can stand only once. Inconclusive results are not listed. The source made the active and inactive calls. Unless noted, the call rests on the fitted dose curve; in most records, active means well fitted curve in the direction sought with a large enough effect; inconclusive means small, poorly fitted or top-dose-only effect, or another doubt; inactive means no such curve, though single readings can be large; an effect the other way counts as inactive or inconclusive.

Key:
[1] = AP1 Signaling Pathway (AID 357; active means well fitted curve in either direction with a large enough effect, not every such curve was filed as active;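 further: ME-180 reporter cells stimulated with EGF at its EC50 level; on the % scale 0 is the no-effect control and ±100 the full control effect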); settings: ME-180 AP-1-bla reporter, EGF-induced, beta-lactamase ratio, 5 h
Summary of the method: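 A ratiometric CCF4 readout (405 nm excitation; 460 and 530 nm emission) quantified AP-1-driven beta-lactamase in ME-180 cells after 5 h with compound and EC50 EGF; AC50 values were derived for activators and inhibitors.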

[2] = target: Cytochrome P450 1A2 (Homo sapiens) (UniProt P05177); assay: p450-cyp1a2 (AID 410; calls by dose curve;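 further: -100% = full effect of reference inhibitor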); settings: recombinant CYP1A2, luciferin-ME demethylation, luminescence; series mostly up to 11.4 µM
Chain of Cytochrome P450 1A2 (Homo sapiens) (P05177 whole entry, looked up): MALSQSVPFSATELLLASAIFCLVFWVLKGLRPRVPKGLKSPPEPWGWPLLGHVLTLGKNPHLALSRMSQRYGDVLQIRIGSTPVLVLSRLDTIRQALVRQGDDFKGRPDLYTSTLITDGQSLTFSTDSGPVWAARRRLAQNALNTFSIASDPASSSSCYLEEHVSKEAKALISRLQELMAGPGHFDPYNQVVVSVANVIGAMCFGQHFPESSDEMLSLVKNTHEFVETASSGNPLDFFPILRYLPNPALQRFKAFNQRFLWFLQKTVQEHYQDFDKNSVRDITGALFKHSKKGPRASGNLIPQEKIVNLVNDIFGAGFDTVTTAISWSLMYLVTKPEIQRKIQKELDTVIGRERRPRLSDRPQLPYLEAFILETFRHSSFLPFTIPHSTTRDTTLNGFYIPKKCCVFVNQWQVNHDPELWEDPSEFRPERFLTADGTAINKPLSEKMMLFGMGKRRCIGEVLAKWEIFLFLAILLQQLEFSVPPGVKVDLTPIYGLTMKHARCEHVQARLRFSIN
Summary of the method: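 Luminescent demethylation readout: Luciferin-ME (100uM, equal to Km) turned over by 20nM CYP1A2 for 60 min at room temperature after NADPH regeneration addition, following 10 min compound preincubation. Normalization used 57 uM furafylline as full inhibition.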

[3] = NFAT Signaling Pathway (AID 444; active means well fitted curve in either direction with a large enough effect, not every such curve was filed as active;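 further: carbachol stimulus at about its EC50 of 1 µM final; on the % scale 0 is the no-effect control and ±100 the full control effect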); settings: Jurkat NFAT-bla M1, carbachol, beta-lactamase ratio, 5 h
Summary of the method: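 Read-out: CCF4 FRET ratio (460 nm/530 nm) after 1 h RT dye loading, used for %activity and AC50 from titration series. Cells: Jurkat NFAT-β-lactamase/M1 line, treated with compound plus 1 uM carbachol for 5 h, 37 °C.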

[4] = Stat Signaling Pathway (AID 446; active means well fitted curve in either direction with a large enough effect, not every such curve was filed as active;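 further: ME-180 cervical cancer cells given 40 pM IL-6 alongside compound; SIE-controlled beta-lactamase reporter measured as 460/530 nm FRET emission ratio; on the % scale 0 is the no-effect control and ±100 the full control effect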); settings: ME-180 (cervical carcinoma) SIE beta-lactamase reporter, IL-6 stimulated, 5 h
Summary of the method: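 Overnight-plated ME-180 cells bearing a STAT Inducible Element beta-lactamase reporter; 5 h co-exposure to compound and 40 pM IL-6; values normalized to 300 pM IL-6 and 125 nM JAK inhibitor controls.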

[5] = target: Glucocorticoid receptor (Homo sapiens) (UniProt P04150); assay: GR-GFP Redistribution (AID 450;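 active means compounds whose dose series gives a full or clear partial fitted curve of increased nuclear translocation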; further: potency means the concentration at half of the fitted maximal effect); settings: U2OS GR-GFP nuclear translocation, laser cytometry, 2 h
Chain of Glucocorticoid receptor (Homo sapiens) (P04150 whole entry, looked up, the tested form may be a part): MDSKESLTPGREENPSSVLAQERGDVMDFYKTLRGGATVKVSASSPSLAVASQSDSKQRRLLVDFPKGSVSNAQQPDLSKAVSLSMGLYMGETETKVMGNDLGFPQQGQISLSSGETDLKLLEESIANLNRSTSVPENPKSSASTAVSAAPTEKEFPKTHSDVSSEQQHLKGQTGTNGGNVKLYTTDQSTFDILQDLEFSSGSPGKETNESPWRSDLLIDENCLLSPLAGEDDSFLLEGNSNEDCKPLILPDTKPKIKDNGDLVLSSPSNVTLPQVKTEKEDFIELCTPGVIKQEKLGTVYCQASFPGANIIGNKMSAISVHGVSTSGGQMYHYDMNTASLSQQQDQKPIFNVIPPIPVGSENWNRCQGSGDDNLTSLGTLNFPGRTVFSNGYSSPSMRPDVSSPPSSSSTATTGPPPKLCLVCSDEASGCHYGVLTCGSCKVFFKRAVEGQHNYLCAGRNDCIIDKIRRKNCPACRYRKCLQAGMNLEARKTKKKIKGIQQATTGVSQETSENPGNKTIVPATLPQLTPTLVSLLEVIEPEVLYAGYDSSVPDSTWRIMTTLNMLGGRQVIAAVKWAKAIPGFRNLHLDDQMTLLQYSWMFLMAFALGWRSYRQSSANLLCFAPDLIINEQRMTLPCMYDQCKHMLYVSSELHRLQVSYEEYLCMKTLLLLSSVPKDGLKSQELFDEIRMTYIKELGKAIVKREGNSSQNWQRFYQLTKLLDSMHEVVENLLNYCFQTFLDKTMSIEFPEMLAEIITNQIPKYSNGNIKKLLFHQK

[6] = target: Glucocorticoid receptor (Homo sapiens) (UniProt P04150); assay: GR-EFC Redistribution (AID 451; calls by dose curve; further: potency means the concentration at half of the fitted maximal effect); settings: CHO-K1 GR-EFC translocation, beta-gal luminescence, 2 h
Summary of the method: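 Translocation of GR-ED fusion to nuclear EA restores b-gal, read by luminescence after 1 h room-temperature detection. Engineered CHO-K1 biosensor cells, 1,000/well, exposed 2 h at 37 C to titrations up to 46 uM final.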

[7] = target: Mitogen-activated protein kinase 10 (Mus musculus) (UniProt Q61831); assay: JNK3 AlphaScreen Assay (AID 530; active means well fitted curve in either direction with a large enough effect, not every such curve was filed as active;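 further: kinase came from lysate of stimulated human HepG2 cells; signal reports phosphorylation of biotinylated GST-cJun 1-79 at Ser73 with 10 µM ATP; on the % scale 0 is the no-effect control and ±100 the full control effect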); settings: JNK3 lysate, c-Jun phosphorylation; series mostly up to 57.1 µM
Summary of the method: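 qHTS titrations with 15 min compound pre-incubation before adding ATP (10 uM final). Read-out: AlphaScreen of Ser73-phosphorylated biotin-GST-cJun using HepG2 lysate JNK3 activated by IL-1β and TNFα.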

[8] = target: 3',5'-cyclic-AMP phosphodiesterase 4B (Homo sapiens) (UniProt Q07343); assay: qHTS Assay for Inhibitors of PDE-IV (AID 607; active means well fitted activation curve with a large enough effect in the main read-out, with a control signal flat, not every such curve was filed as active; further: % of control where 0% means no effect); settings: HEK293 ACTOne CNG channel cells, membrane potential fluorescence; series mostly up to 22.9 µM
Chain of 3',5'-cyclic-AMP phosphodiesterase 4B (Homo sapiens) (Q07343 whole entry, looked up): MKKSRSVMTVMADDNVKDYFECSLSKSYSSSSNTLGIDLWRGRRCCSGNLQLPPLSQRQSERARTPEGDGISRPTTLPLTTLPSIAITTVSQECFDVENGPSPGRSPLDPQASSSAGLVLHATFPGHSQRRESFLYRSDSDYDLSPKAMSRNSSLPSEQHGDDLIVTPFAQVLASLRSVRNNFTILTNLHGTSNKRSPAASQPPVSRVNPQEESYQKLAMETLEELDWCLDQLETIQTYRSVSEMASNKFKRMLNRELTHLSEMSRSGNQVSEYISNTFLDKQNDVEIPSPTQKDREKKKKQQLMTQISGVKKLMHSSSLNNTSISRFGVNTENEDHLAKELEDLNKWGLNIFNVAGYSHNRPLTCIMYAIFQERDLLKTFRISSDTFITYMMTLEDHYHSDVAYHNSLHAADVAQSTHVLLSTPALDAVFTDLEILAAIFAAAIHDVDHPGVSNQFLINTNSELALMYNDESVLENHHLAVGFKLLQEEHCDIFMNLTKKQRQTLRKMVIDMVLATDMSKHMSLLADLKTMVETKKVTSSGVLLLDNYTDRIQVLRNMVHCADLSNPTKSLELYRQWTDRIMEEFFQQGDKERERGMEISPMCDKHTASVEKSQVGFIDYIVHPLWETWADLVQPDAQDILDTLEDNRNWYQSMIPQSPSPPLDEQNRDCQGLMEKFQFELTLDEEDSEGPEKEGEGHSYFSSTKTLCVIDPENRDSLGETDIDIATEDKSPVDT
Summary of the method: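 Live HEK293 cells with a modified cyclic nucleotide-gated (CNG) channel report intracellular cAMP via membrane-potential dye fluorescence (ex 535/em 590 nm). Endogenous PDE-IV was targeted. Compounds were tested at up to 22.9 uM final; RO 20-1724 100 uM served as control.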

[9] = target: Guanine nucleotide-binding protein G(i) subunit alpha-1 (Homo sapiens) (UniProt P63096); assay: qHTS Assay for Inhibitors of RGS12 GoLoco Motif Activity (Green Fluorophore) (AID 879); settings: Galphai1/FITC-RGS12 GoLoco peptide, fluorescence polarization; series mostly up to 57.1 µM;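 further: 0% = labeled peptide with Gαi1 and full inhibition = labeled peptide alone without protein; negative values mean loss of peptide binding seen as reduced polarization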
Chain of Guanine nucleotide-binding protein G(i) subunit alpha-1 (Homo sapiens) (P63096 whole entry, looked up): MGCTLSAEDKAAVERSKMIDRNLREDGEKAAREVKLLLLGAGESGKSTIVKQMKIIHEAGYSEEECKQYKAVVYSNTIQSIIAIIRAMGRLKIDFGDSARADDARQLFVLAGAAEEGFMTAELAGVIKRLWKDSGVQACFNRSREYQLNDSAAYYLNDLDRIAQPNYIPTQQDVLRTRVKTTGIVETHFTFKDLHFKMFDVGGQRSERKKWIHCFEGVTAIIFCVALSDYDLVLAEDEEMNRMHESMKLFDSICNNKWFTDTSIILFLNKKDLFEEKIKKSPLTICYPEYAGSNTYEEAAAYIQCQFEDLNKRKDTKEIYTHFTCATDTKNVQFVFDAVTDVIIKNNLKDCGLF
Summary of the method: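 A drop in FITC polarization marked displacement of the FITC-tagged RGS12 GoLoco peptide (10 nM) from Gαi1 (50 nM). Compounds were incubated 10 min at room temperature in Tris pH 7.5 buffer containing 150 mM NaCl, 0.1 mM GDP and 0.05% NP40; unlabeled peptide titration served as control.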

[10] = qHTS Assay for Identification of Small Molecule Agonists for Thrombopoietin (TPO) Signaling Pathway (AID 917); settings: TPO signaling pathway reporter cells, agonist qHTS; series mostly up to 38.5 µM; further: on the % scale 0 is the no-effect control and ±100 the full control effect
Summary of the method: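 Ba/F3 (mouse) + hTPO receptor + GpIIb-promoter luciferase; IL-3 withdrawn overnight; compound + 26 pM TPO (EC50), 24 hrs, 37 C, 5% CO2; Steadylite luminescence, 10 min RT.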

[11] = target: Muscarinic acetylcholine receptor M1 (Rattus norvegicus) (UniProt P08482); assay: qHTS Assay for Antagonists of Acetylcholine Muscarinic M1 Receptor: Kinetic Measurement of Intracellular Calcium Response (AID 943); settings: M1-expressing cells, kinetic intracellular calcium fluorescence; series mostly up to 35.3 µM;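 further: Fluo-4 calcium signal as peak divided by basal fluorescence over 4 min; nearly all actives have a fitted effect of over 75% in size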
Chain of Muscarinic acetylcholine receptor M1 (Rattus norvegicus) (P08482 whole entry, looked up): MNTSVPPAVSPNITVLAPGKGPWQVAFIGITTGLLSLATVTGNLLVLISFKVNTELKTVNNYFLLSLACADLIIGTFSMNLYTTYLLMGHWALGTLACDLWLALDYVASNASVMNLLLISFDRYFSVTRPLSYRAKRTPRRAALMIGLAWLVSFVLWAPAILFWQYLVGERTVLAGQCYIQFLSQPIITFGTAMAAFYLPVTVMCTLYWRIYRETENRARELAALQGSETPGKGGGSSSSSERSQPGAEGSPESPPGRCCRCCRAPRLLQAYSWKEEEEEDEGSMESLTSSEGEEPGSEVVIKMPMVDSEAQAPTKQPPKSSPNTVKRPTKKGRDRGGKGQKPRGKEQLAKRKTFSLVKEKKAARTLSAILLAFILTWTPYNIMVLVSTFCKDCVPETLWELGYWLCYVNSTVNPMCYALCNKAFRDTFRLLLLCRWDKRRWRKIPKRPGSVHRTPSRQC
Summary of the method: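 Antagonism measured as reduction of carbachol-evoked (EC80, 100 nM final) calcium flux in rat M1-CHO cells after 10 min compound exposure. Fluo-4 signal read kinetically; ratio of maximal to basal fluorescence.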

[12] = target: Muscarinic acetylcholine receptor M1 (Rattus norvegicus) (UniProt P08482); assay: qHTS Assay for Antagonists of Acetylcholine Muscarinic M1 Receptor: Measurement of IP-One Response (AID 944); settings: CHO-M1 cells, IP-One HTRF, antagonist mode; series mostly up to 46.1 µM; further: nearly all actives have a fitted effect of over 75% in size
Summary of the method: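 IP1 accumulation measured via TR-FRET between d2-IP1 and Eu-cryptate anti-IP1 antibody after carbachol (200 nM, EC80) stimulation for 30 min; rat M1-transfected CHO cells received compound 10 min before agonist.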

[13] = target: Pyruvate kinase (Leishmania mexicana) (UniProt Q27686); assay: qHTS Validation Assay for Inhibitors of Leishmania Mexicana Pyruvate Kinase (AID 945);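 further: 0% = DMSO only neutral control wells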; settings: purified L. mexicana pyruvate kinase, enzyme activity, E451W mutant enzyme; series mostly up to 57.5 µM
Chain of Pyruvate kinase (Leishmania mexicana) (Q27686 2-499 E452W): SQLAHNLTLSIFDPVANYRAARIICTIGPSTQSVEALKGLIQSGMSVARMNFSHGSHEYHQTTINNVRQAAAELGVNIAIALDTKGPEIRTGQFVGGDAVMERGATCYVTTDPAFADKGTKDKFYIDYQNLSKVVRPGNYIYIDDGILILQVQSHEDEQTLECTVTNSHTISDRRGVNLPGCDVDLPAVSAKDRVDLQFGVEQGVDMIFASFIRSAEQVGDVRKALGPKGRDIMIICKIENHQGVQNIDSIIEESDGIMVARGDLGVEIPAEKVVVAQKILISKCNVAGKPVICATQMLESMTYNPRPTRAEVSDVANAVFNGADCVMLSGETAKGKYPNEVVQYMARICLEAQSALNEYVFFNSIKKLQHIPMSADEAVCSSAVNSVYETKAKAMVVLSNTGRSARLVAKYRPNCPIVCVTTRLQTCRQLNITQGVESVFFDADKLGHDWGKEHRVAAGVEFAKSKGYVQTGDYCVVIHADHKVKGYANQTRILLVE
Summary of the method: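 qHTS eight-point titrations against 0.2 nM LmPYK (E451W) in imidazole buffer pH 7.2 with 0.5 mM PEP, 0.1 mM ADP; 1 h, room temperature. Readout: PKLight luminescence, normalized to neutral DMSO wells.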

[14] = target: Pyruvate kinase PKM (Homo sapiens) (UniProt P14618); assay: qHTS Assay for Activators of Human Muscle Pyruvate Kinase (AID 954; active means well fitted curve in the direction sought with a large enough effect, not every such curve was filed as active;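 further: 0% = uninhibited enzyme and -100% = no enzyme or full thiadiazolimine inhibition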); settings: purified human muscle pyruvate kinase, luciferase-coupled luminescence, 1 h; series mostly up to 57.5 µM
Chain of Pyruvate kinase PKM (Homo sapiens) (P14618 whole entry, looked up): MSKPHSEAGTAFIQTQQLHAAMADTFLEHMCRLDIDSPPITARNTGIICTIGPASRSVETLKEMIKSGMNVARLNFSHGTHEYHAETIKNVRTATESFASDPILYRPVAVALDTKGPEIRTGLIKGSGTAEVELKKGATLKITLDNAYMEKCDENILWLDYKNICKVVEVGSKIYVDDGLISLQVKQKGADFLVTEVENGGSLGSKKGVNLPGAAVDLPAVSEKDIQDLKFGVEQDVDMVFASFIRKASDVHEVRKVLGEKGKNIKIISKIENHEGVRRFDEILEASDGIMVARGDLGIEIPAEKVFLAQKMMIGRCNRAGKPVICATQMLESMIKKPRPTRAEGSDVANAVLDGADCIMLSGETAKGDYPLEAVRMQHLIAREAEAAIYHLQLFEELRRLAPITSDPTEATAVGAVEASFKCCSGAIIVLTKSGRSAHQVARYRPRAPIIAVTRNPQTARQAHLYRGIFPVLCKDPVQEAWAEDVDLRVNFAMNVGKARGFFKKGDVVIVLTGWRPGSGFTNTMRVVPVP
Summary of the method: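 Screening used highly purified human pyruvate kinase M2 under submaximal activity, with PEP at its Km and ADP below Km. After an hour at room temperature, ATP was read by luciferase luminescence.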

[15] = target: Alpha-galactosidase (Coffea arabica) (UniProt Q42656); assay: Counterscreen for Glucocerebrosidase Inhibitors: qHTS Assay for Coffee Bean alpha-Galactosidase at pH 4.5 (AID 957); settings: purified coffee bean alpha-galactosidase, fluorogenic substrate; series mostly up to 76.9 µM;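 further: plate controls were enzyme alone for no effect and no enzyme for full effect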
Chain of Alpha-galactosidase (Coffea arabica) (Q42656 whole entry, looked up): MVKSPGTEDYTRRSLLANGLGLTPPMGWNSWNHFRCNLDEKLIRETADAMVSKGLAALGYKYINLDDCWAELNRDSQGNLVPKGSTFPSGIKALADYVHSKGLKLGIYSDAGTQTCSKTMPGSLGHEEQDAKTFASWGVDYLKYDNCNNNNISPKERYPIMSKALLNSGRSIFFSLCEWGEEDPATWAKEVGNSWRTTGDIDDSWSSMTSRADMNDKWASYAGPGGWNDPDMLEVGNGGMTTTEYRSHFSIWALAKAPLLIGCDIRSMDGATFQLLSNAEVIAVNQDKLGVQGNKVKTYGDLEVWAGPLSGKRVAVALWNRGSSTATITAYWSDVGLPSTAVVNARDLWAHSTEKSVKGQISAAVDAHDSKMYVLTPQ
Summary of the method: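 Fluorogenic qHTS at pH 4.5 (citrate buffer with Tween-20): 2 nM enzyme, 80 uM 4-MU-alpha-galactoside substrate, compound titrated 0.7 nM to 77 uM, 20 min room temperature. Glycine/NaOH stop; 4-MU read Ex 365/Em 440; Hill-equation AC50 against no-enzyme and enzyme controls.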

[16] = target: Alpha-galactosidase A (Homo sapiens) (UniProt P06280); assay: Counterscreen for Glucocerebrosidase Inhibitors: qHTS Assay for Human alpha-Galactosidase at pH 4.5 (AID 992); settings: purified enzyme, fluorogenic substrate; series mostly up to 76.9 µM; further: 0% is about no effect
Summary of the method: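 Each compound is preincubated briefly with 2 nM enzyme before substrate addition (80 uM); plates then sit 20 min at ambient temperature, are quenched with 1M NaOH/1M glycine, and read fluorometrically.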

[17] = target: alpha-glucosidase (Oryza sativa, rice) (UniProt Q653V4); assay: Counterscreen for Glucocerebrosidase Inhibitors: qHTS Assay for Rice alpha-Glucosidase at pH 5.0 (AID 997); settings: rice alpha-glucosidase enzyme activity; series mostly up to 76.9 µM;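 further: 0% = full activity with enzyme and -100% = basal without enzyme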
Summary of the method: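 Endpoint fluorogenic assay at pH 5.0: compounds (0.7 nM to 77 uM) titrated against 4 nM rice enzyme and 400 uM 4-MU-alpha-glucoside for 20 min at room temperature; NaOH/glycine stop, read ex 365/em 440 nm, Hill-fitted AC50.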

[18] = target: Alpha-galactosidase (Coffea arabica) (UniProt Q42656); assay: Counterscreen for Glucocerebrosidase Inhibitors: qHTS Assay for Coffee Bean alpha-Galactosidase at pH 5.9 (AID 998); settings: coffee bean alpha-galactosidase enzyme assay; series mostly up to 76.9 µM;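 further: plate controls were uninhibited enzyme for no effect and no-enzyme basal signal for full effect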
Summary of the method: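 Fluorogenic 4-MU substrate hydrolysis, 80 uM substrate and 2 nM coffee bean alpha-galactosidase, pH 5.9 citrate buffer, 20 min at room temperature, then NaOH/glycine stop. Titration 0.7 nM–77 uM, normalized to no-enzyme and enzyme controls, AC50 via Hill equation.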

[19] = target: ATP-dependent 6-phosphofructokinase (Trypanosoma brucei brucei) (UniProt O15648); assay: qHTS Assay to Find Inhibitors of T. brucei phosphofructokinase: hit validation (AID 492961); settings: T. brucei PFK, ADP-Glo luminescence; series mostly up to 51.4 µM
Chain of ATP-dependent 6-phosphofructokinase (Trypanosoma brucei brucei) (O15648 whole entry, looked up): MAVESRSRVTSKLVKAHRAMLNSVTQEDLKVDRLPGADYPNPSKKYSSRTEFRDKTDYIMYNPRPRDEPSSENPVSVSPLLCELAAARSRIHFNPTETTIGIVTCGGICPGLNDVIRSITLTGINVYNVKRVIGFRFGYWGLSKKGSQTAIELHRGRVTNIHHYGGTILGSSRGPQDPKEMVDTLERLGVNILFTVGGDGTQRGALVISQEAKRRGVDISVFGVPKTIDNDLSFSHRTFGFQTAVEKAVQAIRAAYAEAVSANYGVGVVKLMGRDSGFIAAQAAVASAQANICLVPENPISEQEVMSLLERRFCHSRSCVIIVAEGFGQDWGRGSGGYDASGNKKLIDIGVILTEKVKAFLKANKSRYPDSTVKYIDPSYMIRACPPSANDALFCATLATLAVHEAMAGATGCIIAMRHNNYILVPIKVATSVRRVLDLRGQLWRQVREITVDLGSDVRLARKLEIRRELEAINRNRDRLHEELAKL
Summary of the method: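 Measures ADP output of PFK (1.25 nM) at 0.1 mM ATP, 0.5 mM F6P, pH 8.0 TEA buffer with 5 mM MgCl2. No-enzyme wells define full inhibition; uninhibited enzyme wells define zero.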

C[C@@H](Cc1ccc(O)cc1)NC[C@@H](O)c1cc(O)cc(O)c1
inactive: activity change, negative = inhibition ([1]; at 17.2 µM (top of the series)) -20.6% | activity change, negative = inhibition ([1]; at 38 µM (top of the series)) -23% | Potency [2] | activity change, negative = inhibition ([3]; at 17.2 µM (top of the series)) -2.14% | activity change, negative = inhibition ([3]; at 38 µM (top of the series)) -6.03% | activity, negative = inhibition ([4]; at 17.2 µM (top of the series)) -8.37% | activity, negative = inhibition ([4]; at 38 µM (top of the series)) -28.1% | Potency [5] > 46 µM and > 20.6 µM | Potency [6] > 46 µM and > 20.6 µM | Potency [7] | outcome [8] | outcome [9] | outcome [10] | Potency [11] | Potency [12] | outcome [13] | outcome [14] | outcome [15] | outcome [16] | outcome [17] | outcome [18] | outcome [19]
